The target of assay [1] is Estrogen receptor beta (Homo sapiens) (UniProt Q92731). The assay is described as follows: qHTS assay to identify small molecule antagonists of the estrogen receptor beta (ER-beta) signaling pathway (AID 1259378; active means well fitted inhibition curve with a large enough effect in the signal ratio in the repeat runs, not every such curve was filed as active; the % refers to the signal ratio). The method in brief:
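ER-beta-UAS-bla HEK293T (GripTite) cells in 2% charcoal-stripped FBS medium were preincubated 6 hr at 37C, dosed with compound, then stimulated with 1 nM E2 (final) for 16 hr; beta-lactamase reporter read by B/G FRET fluorescence after 2 hr substrate loading.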
(Quantitative high-throughput screening tests each substance at several concentrations.)

The nature of assay [2]: qHTS assay to identify small molecule agonists of the androgen receptor (AR) signaling pathway in the presence of an antagonist - cell viability counter screen (AID 1259379). Further: series mostly up to about 92 µM; nearly all actives have a fitted effect of over 25% in size. The gist of the method:
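MDA-kb2 human breast carcinoma cells (stable MMTV-luciferase, AR/GR responsive) were seeded 3,000 cells/well, pre-incubated 5 hr at 37C without CO2, then given 3.0uM nilutamide and compounds at 15 concentrations for 16 hr. Viability was read by CellTiter-Fluor fluorescence.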

Assay [3] in a line: qHTS assay to identify small molecule antagonists of the estrogen receptor beta (ER-beta) signaling pathway - cell viability counter screen (AID 1259382). Further: nearly all actives have a fitted effect of over 55% in size. Further: potency means the concentration at half of the fitted maximal effect. The gist of the method:
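ER-beta-UAS-bla HEK293T cells (2,000/well, 2% charcoal-stripped FBS) were pre-incubated 6 hr at 37C, then given compound plus 1nM final 17-beta-estradiol for 16 hr. Viability was read in the same wells by CellTiter-Glo luminescence after 30 min at room temperature.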

Assay [4] deals with Estrogen receptor (Homo sapiens) (UniProt P03372). Briefly: qHTS assay to identify small molecule agonists of the estrogen receptor alpha (ER-alpha) signaling pathway in the presence of an antagonist (AID 1259383; calls by dose curve; further: top concentration of the series differs between compounds; nearly all actives have a fitted effect of over 15% in size). The gist of the method: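 VM7Luc4E2 cells (endogenous full-length ER-alpha, 4×ERE-luciferase) were precultured 5 days in phenol red-free medium with 10% charcoal-stripped FBS, given 10.0nM ICI-182,780 (final), then treated with compounds at 15 concentrations for 22hr at 37C; luminescence read with ONE-Glo.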

Assay [5] is described as follows: qHTS assay to identify small molecule agonists or antagonists of the thyroid stimulating hormone receptor (TSHR) signaling pathway - wild type cell line counter screen (AID 1259384; calls by dose curve). The gist of the method: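 Wild-type HEK293 cells were plated 18 h at 37 C/5% CO2, pin-dosed with compound plus Ro20-1724 medium, held 30 min at room temperature, then given cAMP-d2 and anti-cAMP-cryptate; fluorescence was read after 1 h. Fifteen concentrations, triplicate.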

For assay [6], the target named is Thyrotropin receptor (Homo sapiens) (UniProt P16473). Briefly: qHTS assay to identify small molecule antagonists of the thyroid stimulating hormone receptor (TSHR) signaling pathway (AID 1259385; calls by dose curve; further: nearly all actives have a fitted effect of over 20% in size). The method in brief:
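TSHR-HEK293 cells were plated and held 18 h at 37C/5% CO2, then given compound plus Ro20-1724 and stimulated with TSH at 1.5 ng/mL final. After 30 min at room temperature, cAMP was detected with cAMP-d2/anti-cAMP-cryptate (1 h) by fluorescence.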

Assay [7] is described as follows: qHTS assay to identify small molecule agonists of the estrogen receptor alpha (ER-alpha) signaling pathway in the presence of an antagonist - cell viability counter screen (AID 1259386).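 Further: series mostly up to about 92 µM; cells exposed to compounds for 22 h at 37 °C before the viability read; nearly all actives have a fitted effect of over 30% in size.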 The method in brief:
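VM7Luc4E2 cells (endogenous full-length ER-alpha, 4×ERE-luciferase) were held 5 days in phenol red-free medium with 10% charcoal-stripped FBS, plated, then given 10.0nM ICI-182,780 and compounds at 15 concentrations for 22hr at 37C; viability read by CellTiter-Fluor fluorescence.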

The target of assay [8] is Progesterone receptor (Homo sapiens) (UniProt P06401). Briefly: qHTS assay to identify small molecule agonists of the progesterone receptor (PR) signaling pathway (AID 1346784; calls by dose curve; further: nearly all actives have a fitted effect of over 30% in size). The gist of the method: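 Cells (PR-UAS-bla HEK 293T, GripTite) were plated in assay medium containing 2% charcoal-stripped FBS and incubated 6 hr. Test compounds in DMSO were added for 16 hr at 37C. FRET substrate was then loaded for 2 hr at room temperature before fluorescence reading.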

A short description of assay [9]: qHTS assay to identify small molecule antagonists of the progesterone receptor (PR) signaling pathway - cell viability counter screen (AID 1346798). Further: series mostly up to about 92 µM; nearly all actives have a fitted effect of over 50% in size. The gist of the method: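 Counter screen for cytotoxicity: viability of PR-UAS-bla HEK293T cells was measured with CellTiter-Glo luminescence following 16 hr compound exposure in the presence of R5020.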
Assay [10] is described as follows: qHTS assay to identify small molecule antagonists of the TGF-beta/Smad signaling pathway - cell viability counter screen (AID 1346824). Further: nearly all actives have a fitted effect of over 50% in size. The gist of the method: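 SBE-bla HEK 293T cells were plated overnight at 37 C, then given compounds in DMSO plus TGF-beta1 (added as 0.25 ng/mL solution) for 5 hr. After the bla read, CellTiter-Glo was added to the same wells and luminescence read after 30 min at room temperature.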

A short description of assay [11]: qHTS assay to identify small molecule agonists of the TGF-beta/Smad signaling pathway - cell viability counter screen (AID 1346829). Further: top concentration of the series differs between compounds; nearly all actives have a fitted effect of over 45% in size. The gist of the method: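 Same-well cytotoxicity: CellTiter-Glo added after the 2 hr room-temperature beta-lactamase substrate step, luminescence measured 30 min later; cells had 5 hr of compound at 37 C.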
Assay [12] is described as follows: qHTS assay to identify small molecule agonists of the TGF-beta/Smad signaling pathway (AID 1346859; active means well fitted activation curve with a large enough effect in the signal ratio in the repeat runs, not every such curve was filed as active; the % refers to the signal ratio; further: series mostly up to about 77 µM). The method in brief:
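Reporter line: HEK 293T with stably integrated SBE-controlled beta-lactamase. Compound exposure lasts 5 hr at 37 C and 5% CO2; substrate loading follows for 2 hr at room temperature, with emission read at 460 and 530 nm.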

The target in assay [13] is Thyrotropin-releasing hormone receptor (Homo sapiens) (UniProt P34981). Briefly: qHTS assay to identify small molecule antagonists of the thyrotropin-releasing hormone receptor (TRHR) signaling pathway (AID 1346877; active means well fitted inhibition curve with a large enough effect in the repeat runs, not every such curve was filed as active; further: series mostly up to about 51 µM). The gist of the method: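 TRHR-expressing HEK293 cells were seeded, cultured 18 h at 37 °C, then loaded with calcium dye for 2 h. Compounds were pre-incubated 5 min at room temperature before 1 nM TRH (final) was added, and kinetic fluorescence was recorded for 3 min.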

The target is the same in assay [14]. The assay is described as follows: qHTS assay to identify small molecule agonists of the thyrotropin-releasing hormone receptor (TRHR) signaling pathway (AID 1346891; calls by dose curve; further: series mostly up to about 58 µM). The method in brief:
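Cells: TRHR-Hek293, seeded and incubated 18 h. Dye loading: 2 h at 37 °C. Compound added from DMSO stock by pin tool. Read-out: kinetic calcium fluorescence over 3 min.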

Assay [15] is described as follows: qHTS assay to identify small molecule agonists of the estrogen receptor beta (ER-beta) signaling pathway - cell viability counter screen (AID 1259380). Further: nearly all actives have a fitted effect of over 30% in size. Further: potency means the concentration at half of the fitted maximal effect. The gist of the method:
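ER-beta-UAS-bla HEK293T cells in medium with 2% charcoal-stripped FBS were preincubated 6 hr at 37C, dosed with compound in DMSO for 16 hr, then after the bla read, CellTiter-Glo was added for 30 min at room temperature; luminescence recorded.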

Assay [16] addresses Androgen receptor (Homo sapiens) (UniProt P10275). Briefly: qHTS assay to identify small molecule agonists of the androgen receptor (AR) signaling pathway in the presence of an antagonist (AID 1259381; calls by dose curve; further: nearly all actives have a fitted effect of over 15% in size). The gist of the method: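 MDA-kb2 human breast carcinoma cells carrying an MMTV-luciferase reporter (AR- and GR-responsive) were treated with compounds at 15 concentrations plus 3.0uM final nilutamide for 16hr at 37C without CO2; luminescence was read after ONE-Glo addition.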

Assay [17] has as its target Progesterone receptor (Homo sapiens) (UniProt P06401). Briefly: qHTS assay to identify small molecule antagonists of the progesterone receptor (PR) signaling pathway (AID 1346795; active means well fitted inhibition curve with a large enough effect in the signal ratio in the repeat runs, not every such curve was filed as active; the % refers to the signal ratio; further: potency means the concentration at half of the fitted maximal effect). The gist of the method:
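Antagonist mode: compounds tested against 1 nM (final) promegestone stimulation in HEK293T cells expressing PR-UAS-bla reporter, 16 hr at 37C, 5% CO2; beta-lactamase activity detected via B/G FRET substrate after 2 hr at room temperature.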

Assay [18] can be described thus: qHTS assay to identify small molecule agonists of the progesterone receptor (PR) signaling pathway - cell viability counter screen (AID 1346799; calls by dose curve; further: nearly all actives have a fitted effect of over 45% in size). The method in brief: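 Cells (PR-UAS-bla HEK293T) are plated at 3,000/well in 2% charcoal-stripped FBS medium, rested 6 hr, dosed and incubated 16 hr at 37C. CellTiter-Glo is then added and luminescence measured after 30 min at room temperature.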

Structures are written as SMILES. Inconclusive results are not listed. Activity calls are given as the source filed them. Unless noted, the call rests on the fitted dose curve; in most records, active means well fitted curve in the direction sought with a large enough effect in the repeat runs; inconclusive means weak or mixed curves; inactive means no such curve, though single readings can be large; an effect the other way counts as inactive or inconclusive.

Estrogen receptor beta (Homo sapiens), sequence (Q92731 whole entry, looked up): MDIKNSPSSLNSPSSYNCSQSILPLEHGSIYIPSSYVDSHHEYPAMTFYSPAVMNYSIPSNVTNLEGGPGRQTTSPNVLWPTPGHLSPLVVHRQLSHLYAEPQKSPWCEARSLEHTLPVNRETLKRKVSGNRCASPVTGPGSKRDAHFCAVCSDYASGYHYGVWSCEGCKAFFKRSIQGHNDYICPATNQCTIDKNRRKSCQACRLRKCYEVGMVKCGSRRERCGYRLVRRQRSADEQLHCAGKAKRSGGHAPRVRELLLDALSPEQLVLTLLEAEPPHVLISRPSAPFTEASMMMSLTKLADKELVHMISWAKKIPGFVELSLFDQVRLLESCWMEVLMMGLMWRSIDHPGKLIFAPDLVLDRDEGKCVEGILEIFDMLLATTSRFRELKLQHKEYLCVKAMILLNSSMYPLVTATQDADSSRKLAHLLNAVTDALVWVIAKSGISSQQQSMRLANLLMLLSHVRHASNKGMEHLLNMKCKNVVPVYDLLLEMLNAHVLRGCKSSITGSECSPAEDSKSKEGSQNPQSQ
Androgen receptor (Homo sapiens), sequence (P10275 whole entry, looked up): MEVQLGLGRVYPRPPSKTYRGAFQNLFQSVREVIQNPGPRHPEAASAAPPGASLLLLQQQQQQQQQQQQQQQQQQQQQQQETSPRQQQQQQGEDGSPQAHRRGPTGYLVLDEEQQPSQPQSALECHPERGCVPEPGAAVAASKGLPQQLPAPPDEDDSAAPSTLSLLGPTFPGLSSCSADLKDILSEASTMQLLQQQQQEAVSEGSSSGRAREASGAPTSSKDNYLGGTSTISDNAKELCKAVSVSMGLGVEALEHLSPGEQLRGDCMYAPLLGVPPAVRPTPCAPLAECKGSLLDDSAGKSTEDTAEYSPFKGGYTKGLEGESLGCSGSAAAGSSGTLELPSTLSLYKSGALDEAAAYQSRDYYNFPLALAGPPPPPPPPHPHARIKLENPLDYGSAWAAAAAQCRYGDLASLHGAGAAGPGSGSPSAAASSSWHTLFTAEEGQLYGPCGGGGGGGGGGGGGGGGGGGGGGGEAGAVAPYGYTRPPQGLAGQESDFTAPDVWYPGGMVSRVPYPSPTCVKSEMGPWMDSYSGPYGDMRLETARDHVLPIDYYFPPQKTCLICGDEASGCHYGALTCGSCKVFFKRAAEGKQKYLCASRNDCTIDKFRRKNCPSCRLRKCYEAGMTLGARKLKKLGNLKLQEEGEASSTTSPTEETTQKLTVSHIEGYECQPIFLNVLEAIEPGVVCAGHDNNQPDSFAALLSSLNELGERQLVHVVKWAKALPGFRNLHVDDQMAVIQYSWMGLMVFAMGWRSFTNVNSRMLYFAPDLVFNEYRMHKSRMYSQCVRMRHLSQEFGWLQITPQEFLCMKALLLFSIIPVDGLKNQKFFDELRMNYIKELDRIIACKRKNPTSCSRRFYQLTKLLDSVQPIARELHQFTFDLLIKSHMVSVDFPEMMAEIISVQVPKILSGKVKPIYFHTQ
Estrogen receptor (Homo sapiens), sequence (P03372 whole entry, looked up): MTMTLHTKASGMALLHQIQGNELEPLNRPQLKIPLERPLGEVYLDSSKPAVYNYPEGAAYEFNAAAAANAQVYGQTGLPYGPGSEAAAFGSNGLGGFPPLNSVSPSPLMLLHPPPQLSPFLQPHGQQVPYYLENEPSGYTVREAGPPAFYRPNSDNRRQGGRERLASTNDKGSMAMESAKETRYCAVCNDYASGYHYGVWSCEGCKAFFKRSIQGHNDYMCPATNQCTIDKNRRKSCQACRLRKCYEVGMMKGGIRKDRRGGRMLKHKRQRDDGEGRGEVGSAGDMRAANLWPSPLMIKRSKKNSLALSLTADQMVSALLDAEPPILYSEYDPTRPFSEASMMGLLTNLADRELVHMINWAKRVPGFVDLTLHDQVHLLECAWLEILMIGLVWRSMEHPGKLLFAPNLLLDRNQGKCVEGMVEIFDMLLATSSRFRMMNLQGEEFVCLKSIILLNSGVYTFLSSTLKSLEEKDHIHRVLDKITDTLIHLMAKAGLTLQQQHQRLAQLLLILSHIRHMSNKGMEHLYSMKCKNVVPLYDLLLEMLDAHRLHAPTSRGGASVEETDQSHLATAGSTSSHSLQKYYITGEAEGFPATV
Thyrotropin-releasing hormone receptor (Homo sapiens), sequence (P34981 whole entry, looked up): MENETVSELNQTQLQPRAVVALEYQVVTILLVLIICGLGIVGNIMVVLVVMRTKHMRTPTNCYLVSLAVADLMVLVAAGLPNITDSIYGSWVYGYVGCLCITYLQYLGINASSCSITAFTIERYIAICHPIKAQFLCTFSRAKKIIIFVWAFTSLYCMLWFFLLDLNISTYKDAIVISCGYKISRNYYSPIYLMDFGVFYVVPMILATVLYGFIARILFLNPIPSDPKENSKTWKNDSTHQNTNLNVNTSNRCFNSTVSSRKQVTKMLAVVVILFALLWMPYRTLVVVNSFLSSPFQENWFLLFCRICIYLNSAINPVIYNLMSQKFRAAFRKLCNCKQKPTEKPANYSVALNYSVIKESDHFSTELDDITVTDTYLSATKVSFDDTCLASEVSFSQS
Thyrotropin receptor (Homo sapiens), sequence (P16473 whole entry, looked up): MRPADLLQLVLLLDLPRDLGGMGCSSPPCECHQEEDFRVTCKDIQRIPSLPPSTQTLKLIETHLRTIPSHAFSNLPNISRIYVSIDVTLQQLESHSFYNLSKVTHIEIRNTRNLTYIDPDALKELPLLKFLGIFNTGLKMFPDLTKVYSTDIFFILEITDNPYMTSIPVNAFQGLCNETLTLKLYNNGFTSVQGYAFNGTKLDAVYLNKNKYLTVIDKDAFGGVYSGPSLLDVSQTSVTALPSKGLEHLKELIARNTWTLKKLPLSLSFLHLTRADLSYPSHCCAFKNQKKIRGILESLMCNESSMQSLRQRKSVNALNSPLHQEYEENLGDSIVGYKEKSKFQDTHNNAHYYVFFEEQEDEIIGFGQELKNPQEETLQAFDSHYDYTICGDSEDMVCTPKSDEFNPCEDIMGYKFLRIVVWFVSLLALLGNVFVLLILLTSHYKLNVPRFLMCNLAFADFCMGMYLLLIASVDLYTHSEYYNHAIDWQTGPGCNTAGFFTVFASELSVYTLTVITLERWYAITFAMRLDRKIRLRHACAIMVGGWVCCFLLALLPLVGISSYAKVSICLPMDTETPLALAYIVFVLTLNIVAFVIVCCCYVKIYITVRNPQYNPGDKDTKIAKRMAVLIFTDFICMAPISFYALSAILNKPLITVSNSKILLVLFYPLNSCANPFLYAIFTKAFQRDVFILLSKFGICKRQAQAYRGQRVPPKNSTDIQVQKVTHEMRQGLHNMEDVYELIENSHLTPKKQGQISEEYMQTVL
Progesterone receptor (Homo sapiens), sequence (P06401 whole entry, looked up): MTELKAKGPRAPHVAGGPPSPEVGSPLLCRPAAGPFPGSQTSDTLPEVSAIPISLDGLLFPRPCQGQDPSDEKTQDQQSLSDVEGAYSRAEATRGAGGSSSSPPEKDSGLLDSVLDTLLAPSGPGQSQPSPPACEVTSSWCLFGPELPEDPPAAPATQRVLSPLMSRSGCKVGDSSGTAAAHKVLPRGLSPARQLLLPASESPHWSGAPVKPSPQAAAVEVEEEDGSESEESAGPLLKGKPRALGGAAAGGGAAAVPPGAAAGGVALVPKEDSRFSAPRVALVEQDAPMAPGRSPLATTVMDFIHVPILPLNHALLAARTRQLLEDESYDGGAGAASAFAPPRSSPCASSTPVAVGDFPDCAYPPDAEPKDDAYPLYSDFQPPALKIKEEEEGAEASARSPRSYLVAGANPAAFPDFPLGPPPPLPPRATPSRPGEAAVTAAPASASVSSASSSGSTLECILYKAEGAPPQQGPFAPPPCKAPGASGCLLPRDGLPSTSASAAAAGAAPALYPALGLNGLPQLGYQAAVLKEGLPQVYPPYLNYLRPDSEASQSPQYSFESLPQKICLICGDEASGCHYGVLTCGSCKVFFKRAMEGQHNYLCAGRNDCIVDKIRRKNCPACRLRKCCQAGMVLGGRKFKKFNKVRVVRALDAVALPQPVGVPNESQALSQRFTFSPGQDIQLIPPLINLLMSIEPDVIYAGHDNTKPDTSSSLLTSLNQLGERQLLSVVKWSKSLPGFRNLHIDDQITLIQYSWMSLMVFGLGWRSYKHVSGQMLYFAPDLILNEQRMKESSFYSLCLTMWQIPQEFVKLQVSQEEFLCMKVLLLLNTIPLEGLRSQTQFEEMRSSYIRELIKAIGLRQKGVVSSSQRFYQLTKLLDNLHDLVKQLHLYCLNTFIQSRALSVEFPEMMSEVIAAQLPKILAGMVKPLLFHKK

With `CN1C[C@H]2c3ccccc3Oc3ccc(Cl)cc3[C@@H]2C1`, the Potency result in [1], in [2], in [3], in [4], in [5] and in [6] was “inactive” each time. Besides, the Potency entry in [7], in [8], in assay [9], in [10], in assay [12] and in assay [14] was “inactive” throughout. In addition, the compound was called inactive in assay [11] and in assay [13].

With `CCCCCC[C@@H](O)C/C=C\CCCCCCCC(=O)OC`, the Potency result in [2], in assay [15], in assay [16], in assay [3], in [4] and in [5] was “inactive” in each case. Moreover, the Potency entry in assay [6], in assay [7], in assay [8], in assay [17], in assay [9] and in assay [18] was “inactive” in each case. The Potency result in assay [10], in [12] and in assay [14] was “inactive” throughout. Moreover, the compound was classed as inactive in assay [11] and in assay [13].

With `COc1ccc(C(=O)Nc2nc3ccccc3c(NCc3ccccc3)c2C#N)cc1`, the Potency result in assay [1], in [2], in [3], in assay [4], in assay [8] and in [17] was “inactive” in each case. Besides, the Potency result in assay [9], in [18] and in assay [10] was “inactive” in each case. Moreover, in [15], the Potency was 27.3 µM (active). For the same compound, the outcome in assay [11] was inactive.

For `C[Si](C)(CCCN)O[Si](C)(C)CCCN`, the Potency result in assay [2], in [15], in [3], in assay [4], in [5] and in assay [6] was “inactive” throughout. The Potency result in [7], in assay [8], in assay [17], in assay [9], in assay [18] and in assay [10] was “inactive” in each case. Further, the Potency result in [12] was “inactive”. In addition, the outcome in assay [11] and in assay [13] was inactive.

Regarding `NC(=O)C(c1ccccc1)(c1ccccc1)[C@@H]1CCN(CCc2ccc3c(c2)CCO3)C1`, the Potency entry in assay [2], in assay [15], in assay [4], in [5], in assay [6] and in assay [7] was “inactive” throughout. The Potency entry in assay [8], in [9], in assay [18], in assay [12] and in [14] was “inactive” in each case. Moreover, the compound was classed as inactive in [11].

Regarding `C/C=C/C=C/CO`, the Potency result in [1], in assay [2], in assay [15], in assay [3], in assay [5] and in assay [6] was “inactive” in each case. Moreover, the Potency result in assay [7], in assay [8], in assay [17], in assay [9], in assay [18] and in [10] was “inactive” throughout. For the same compound, in assay [12], the Potency entry was “inactive”. Besides, the compound was called inactive in assay [11].

For `CC1(c2ccccc2)OC(C(=O)O)=CC1=O` (stereo unspecified), the Potency result in assay [1], in assay [2], in [15], in assay [3], in assay [5] and in assay [6] was “inactive” each time. Further, the Potency result in assay [7], in [8], in [17], in assay [9], in assay [18] and in [12] was “inactive” throughout. Moreover, the Potency entry in assay [14] was “inactive”. For the same compound, the outcome in assay [11] was inactive.

For the compound `COC(=O)C1=C(C)NC(COC(N)=O)=C(C(=O)OC(C)C)C1c1cccc(Cl)c1Cl` (stereo unspecified), the Potency entry in assay [1], in assay [2], in assay [16], in assay [3], in [4] and in [5] was “inactive” in each case. In addition, the Potency entry in assay [7], in assay [8] and in assay [10] was “inactive” in each case. The compound was classed as inactive in assay [11].

`O=C1OC(CN2CCOCC2)CN1/N=C/c1ccc([N+](=O)[O-])o1` (stereo unspecified): the Potency result in [1], in [15], in [16], in assay [3], in assay [4] and in [5] was “inactive” in each case. The Potency result in [6], in assay [8], in [17], in assay [9], in assay [18] and in assay [10] was “inactive” each time. Also, the Potency result in assay [12] is “inactive”. Further, the compound was called inactive in [11].

Regarding `CN1CCC(=C2c3ccccc3Sc3ccccc32)CC1`, the Potency in assay [15] is 23.7 µM (active); in assay [3] it was 21.1 µM (active); in assay [17] it was 23.7 µM (active). In addition, the Potency result in assay [16], in [4], in [7], in assay [18], in assay [10] and in assay [12] was “inactive” throughout. Moreover, in [14], the Potency result is “inactive”. Moreover, the result in assay [11] and in [13] was inactive.

With `C#Cc1cccc(Nc2ncnc3cc(OCCOC)c(OCCOC)cc23)c1`, in [15], the Potency is 2.66 µM (active). The Potency entry in [3], in assay [4], in [6], in assay [8], in assay [17] and in [18] was “inactive” throughout. For the same compound, in [10], the Potency result was “inactive”. The compound was classed as inactive in assay [11].

As for `O=C(O)c1nc(Cl)c(Cl)c(Cl)c1Cl`, the Potency result in assay [2], in assay [3], in assay [5], in [9], in assay [18] and in [10] was “inactive” throughout. The Potency result in assay [14] is “inactive”. Moreover, the outcome in assay [11] and in [13] was inactive.
